Positions count from the first letter of the chain named.

One assay addresses T1, GST-Ap-NF-kB RHD (Exaiptasia pallida (Aiptasia), UniProt A0A913YAJ5 2-422).
T1 sequence: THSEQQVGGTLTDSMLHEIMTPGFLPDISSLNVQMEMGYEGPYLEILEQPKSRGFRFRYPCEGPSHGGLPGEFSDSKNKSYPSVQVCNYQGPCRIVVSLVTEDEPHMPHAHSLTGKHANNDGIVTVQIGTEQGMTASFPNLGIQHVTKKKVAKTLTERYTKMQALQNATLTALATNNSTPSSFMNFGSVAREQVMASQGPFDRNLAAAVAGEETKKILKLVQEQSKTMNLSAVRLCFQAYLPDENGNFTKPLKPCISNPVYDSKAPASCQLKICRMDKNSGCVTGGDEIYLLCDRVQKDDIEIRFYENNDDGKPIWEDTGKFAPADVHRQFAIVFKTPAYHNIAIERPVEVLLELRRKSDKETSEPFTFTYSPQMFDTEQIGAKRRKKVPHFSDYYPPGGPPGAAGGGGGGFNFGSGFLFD
Kind of assay: protein-binding microarray (PBM); PBM: ~300 nM protein, 6 mM HEPES pH 7.8, 80 mM KCl, 0.5 mM EDTA, 0.5 mM EGTA, 6% glycerol, 35 ng/ul poly-dIdC, 1% milk, 1 h, room temperature; Ap Aiptasia and Nv Nematostella (sea anemones) / Co Capsaspora / Aq Amphimedon (sponge) / Dm Drosophila / Hu human; RHD is the Rel homology domain; high values mean tight binding. Conditions: dsDNA, one strand shown.
In turn, “CCGATTAACATCACCCACCGATTTGATGTTAATCGGGTCTTGATTCGCTTGACGCTGCTG” came in with a binding signal of 1.07 z-score.
On the same count and under the same terms, to “CCGATTAACATCACCCCGCATGCTGATGTTAATCGGGTCTTGATTCGCTTGACGCTGCTG” belongs 1.75 z-score; to “CCGATTAACATCATCCCTTGTCATGATGTTAATCGGGTCTTGATTCGCTTGACGCTGCTG”, 1.2 z-score.
“CCGATTAACATCAGGGAGCCGTATGATGTTAATCGGGTCTTGATTCGCTTGACGCTGCTG” yielded a binding signal of 1.18 z-score.
In turn, “CCGATTAACATCAGGAAGGGCGGTGATGTTAATCGGGTCTTGATTCGCTTGACGCTGCTG” returned a binding signal of 1.05 z-score.
The sequence “CCGATTAACATCATGTTTGCGGGTGATGTTAATCGGGTCTTGATTCGCTTGACGCTGCTG” yielded a binding signal of 1.22 z-score.

The next assay addresses T2, GST-Nv-NF-kB (Cys allele) (Nematostella vectensis, UniProt E5G601 2-411).
T2 sequence: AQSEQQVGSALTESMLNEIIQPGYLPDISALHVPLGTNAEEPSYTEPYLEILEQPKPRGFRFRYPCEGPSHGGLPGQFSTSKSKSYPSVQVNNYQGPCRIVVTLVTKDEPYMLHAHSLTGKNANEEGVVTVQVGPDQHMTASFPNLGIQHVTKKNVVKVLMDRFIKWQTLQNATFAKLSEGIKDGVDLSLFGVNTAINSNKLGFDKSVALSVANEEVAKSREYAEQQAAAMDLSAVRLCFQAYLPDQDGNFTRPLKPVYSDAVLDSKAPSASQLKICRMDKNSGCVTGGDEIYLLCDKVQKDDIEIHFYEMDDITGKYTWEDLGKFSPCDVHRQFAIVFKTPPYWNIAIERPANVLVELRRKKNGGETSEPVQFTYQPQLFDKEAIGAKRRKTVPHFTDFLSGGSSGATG
Described as above. The settings on record: dsDNA, one strand shown.
Turning to “CCGATTAACATCAGGAAATTGCCTGATGTTAATCGGGTCTTGATTCGCTTGACGCTGCTG”, the binding signal is 1.05 z-score.
The same measure, in the same setting: then “CCGATTAACATCACCAGGTTAGGTGATGTTAATCGGGTCTTGATTCGCTTGACGCTGCTG”, with 1.1 z-score; and “CCGATTAACATCATATTGGGAAATGATGTTAATCGGGTCTTGATTCGCTTGACGCTGCTG”, with 2.26 z-score.
On the same count and under the same terms, to “CCGATTAACATCACGGAAAAAACTGATGTTAATCGGGTCTTGATTCGCTTGACGCTGCTG” belongs 1.12 z-score.
Same read-out and setting: then “CCGATTAACATCACCTTGAACGGTGATGTTAATCGGGTCTTGATTCGCTTGACGCTGCTG”, with 1.56 z-score; and “CCGATTAACATCACCGAGTTAGTTGATGTTAATCGGGTCTTGATTCGCTTGACGCTGCTG”, with 1.15 z-score; and “CCGATTAACATCACTCTTCTCGGTGATGTTAATCGGGTCTTGATTCGCTTGACGCTGCTG”, with 1.05 z-score.
Sequence “CCGATTAACATCAATTCCCAACCTGATGTTAATCGGGTCTTGATTCGCTTGACGCTGCTG” registered a binding signal of 2.15 z-score.

The next assay has as its target T3, GST-Nv-NF-kB (Ser allele) (Nematostella vectensis, UniProt A7UNT2 2-411).
T3 sequence: T2 sequence with Q21R, C66S, S207N, E215Q, V217A, E225K, A268E, D399E
The description is as above. Conditions: dsDNA, one strand shown.
In the case of “CCGATTAACATCACCAGGTTAGGTGATGTTAATCGGGTCTTGATTCGCTTGACGCTGCTG”, the binding signal is 1.85 z-score.
“CCGATTAACATCACCGAAATTCCTGATGTTAATCGGGTCTTGATTCGCTTGACGCTGCTG” returned a binding signal of 1.53 z-score.
Still for that read-out and setting: then “CCGATTAACATCATATTGGGAAATGATGTTAATCGGGTCTTGATTCGCTTGACGCTGCTG”, with 1.92 z-score.
On to “CCGATTAACATCACGGAAAAAACTGATGTTAATCGGGTCTTGATTCGCTTGACGCTGCTG”, for which the binding signal was determined as 1.13 z-score.
As to “CCGATTAACATCACCTTGAACGGTGATGTTAATCGGGTCTTGATTCGCTTGACGCTGCTG”, the binding signal worked out at 1.73 z-score.
On the same count and under the same terms, then “CCGATTAACATCACGTGTGTAGGTGATGTTAATCGGGTCTTGATTCGCTTGACGCTGCTG”, with 1.58 z-score.
“CCGATTAACATCACCTAACTTGATGATGTTAATCGGGTCTTGATTCGCTTGACGCTGCTG” came in with a binding signal of 1.07 z-score.
Sequence “CCGATTAACATCACCTGGTCGGGTGATGTTAATCGGGTCTTGATTCGCTTGACGCTGCTG” gave a binding signal of 1.03 z-score.
Turning to “CCGATTAACATCACTCTTCTCGGTGATGTTAATCGGGTCTTGATTCGCTTGACGCTGCTG”, the binding signal came out at 1.37 z-score.
“CCGATTAACATCAATTCCCAACCTGATGTTAATCGGGTCTTGATTCGCTTGACGCTGCTG” yielded a binding signal of 1.9 z-score.
